Assay results: publication PMC7862700, “An all-to-all approach to the identification of sequence-specific readers for epigenetic DNA modifications on cytosine”

Tests used:
Assay in all cases: DAPPL (digital affinity profiling via proximity ligation, sequencing); 10 mM Tris-HCl pH 7.5, 50 mM NaCl, 1 mM DTT, 4% glycerol, room temperature, 30 min; GST-TFs on glutathione beads, 16-mer random dsDNA library, 0.1% formaldehyde crosslink after washing; high values mean tight binding
FLI1 = target: T1, FLI1 (Homo sapiens, UniProt Q01543 1-452); details: protein: recombinant; tags: N-terminal GST; dsDNA, one strand shown
T1 sequence: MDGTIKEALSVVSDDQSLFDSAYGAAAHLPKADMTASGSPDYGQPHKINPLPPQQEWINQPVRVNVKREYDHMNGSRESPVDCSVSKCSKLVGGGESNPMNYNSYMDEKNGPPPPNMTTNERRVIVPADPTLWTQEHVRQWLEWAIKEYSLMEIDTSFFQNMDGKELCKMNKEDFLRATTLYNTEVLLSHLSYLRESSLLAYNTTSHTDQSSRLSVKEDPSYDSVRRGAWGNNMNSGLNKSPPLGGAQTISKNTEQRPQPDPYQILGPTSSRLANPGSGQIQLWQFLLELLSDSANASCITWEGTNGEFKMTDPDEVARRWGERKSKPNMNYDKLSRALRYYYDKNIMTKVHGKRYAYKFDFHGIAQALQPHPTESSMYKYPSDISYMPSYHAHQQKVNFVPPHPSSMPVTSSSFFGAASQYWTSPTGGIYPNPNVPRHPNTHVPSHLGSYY
Method in brief: (§1)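 The binding signal reported is, for every hexamer, its read frequency for a factor over its read frequency for the tag-only sample. Reads came from pools of yeast-expressed, GST-fused human transcription factors on glutathione beads, barcoded with DNA and mixed with that sample, which were incubated with 200 nmole of a random double-stranded 16-mer DNA library in Tris/NaCl/DTT/glycerol buffer at room temperature for 30 min. After washing, the pools were crosslinked with 0.1% formaldehyde, proximity-ligated with BsaI/T4 ligase for 1 h at 37 °C, PCR-amplified and sequenced on an Illumina NextSeq500.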

ELK1 = target: T2, ELK1 (Homo sapiens, UniProt P19419 1-428); details: protein: recombinant; tags: N-terminal GST; dsDNA, one strand shown
T2 sequence: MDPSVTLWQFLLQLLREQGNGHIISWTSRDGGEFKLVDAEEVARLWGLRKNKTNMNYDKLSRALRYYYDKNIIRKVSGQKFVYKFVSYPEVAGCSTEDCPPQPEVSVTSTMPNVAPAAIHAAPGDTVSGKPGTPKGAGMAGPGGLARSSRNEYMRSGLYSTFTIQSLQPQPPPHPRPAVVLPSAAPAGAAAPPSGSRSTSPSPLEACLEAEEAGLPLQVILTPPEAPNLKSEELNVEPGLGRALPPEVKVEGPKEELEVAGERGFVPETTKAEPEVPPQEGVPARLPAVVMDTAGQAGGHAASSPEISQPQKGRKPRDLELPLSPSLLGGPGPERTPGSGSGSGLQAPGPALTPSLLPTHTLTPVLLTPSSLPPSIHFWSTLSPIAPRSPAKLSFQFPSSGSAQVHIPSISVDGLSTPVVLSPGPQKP
Method in brief: as §1

GABPA = target: T3, GABPA (Homo sapiens, UniProt Q06546 1-454); details: protein: recombinant; tags: N-terminal GST; dsDNA, one strand shown
T3 sequence: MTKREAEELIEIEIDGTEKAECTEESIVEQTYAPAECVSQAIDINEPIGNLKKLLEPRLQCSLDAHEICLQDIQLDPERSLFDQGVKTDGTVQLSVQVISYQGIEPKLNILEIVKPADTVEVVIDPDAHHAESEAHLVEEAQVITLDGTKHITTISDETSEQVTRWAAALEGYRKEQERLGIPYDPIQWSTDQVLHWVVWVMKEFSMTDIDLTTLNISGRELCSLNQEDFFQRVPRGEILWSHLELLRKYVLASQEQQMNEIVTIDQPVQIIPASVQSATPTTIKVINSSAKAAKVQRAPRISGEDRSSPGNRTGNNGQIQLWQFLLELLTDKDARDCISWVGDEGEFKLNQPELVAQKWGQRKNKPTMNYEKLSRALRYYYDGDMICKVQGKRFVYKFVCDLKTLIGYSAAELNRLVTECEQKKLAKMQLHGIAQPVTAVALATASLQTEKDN
Method in brief: as §1

ERG = target: T4, ERG (Homo sapiens, UniProt P11308 1-479); details: protein: recombinant; tags: N-terminal GST; dsDNA, one strand shown
T4 sequence: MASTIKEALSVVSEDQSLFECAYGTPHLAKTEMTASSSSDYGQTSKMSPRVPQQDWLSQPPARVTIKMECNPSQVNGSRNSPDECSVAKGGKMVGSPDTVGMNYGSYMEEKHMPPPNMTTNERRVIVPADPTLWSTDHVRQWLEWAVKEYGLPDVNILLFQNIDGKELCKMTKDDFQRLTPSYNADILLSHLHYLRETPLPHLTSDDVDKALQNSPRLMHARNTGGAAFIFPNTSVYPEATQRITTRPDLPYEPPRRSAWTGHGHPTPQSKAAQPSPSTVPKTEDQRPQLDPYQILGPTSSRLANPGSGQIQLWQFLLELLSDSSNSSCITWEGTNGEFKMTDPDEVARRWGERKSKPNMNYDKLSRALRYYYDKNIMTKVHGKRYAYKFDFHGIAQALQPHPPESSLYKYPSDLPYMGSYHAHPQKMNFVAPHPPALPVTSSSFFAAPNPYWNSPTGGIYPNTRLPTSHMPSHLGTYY
Method in brief: as §1

ELF1 = ELF1 (Homo sapiens, UniProt P32519 1-619); details: protein: recombinant; tags: N-terminal GST; dsDNA, one strand shown
Chain of ELF1 (P32519 whole entry): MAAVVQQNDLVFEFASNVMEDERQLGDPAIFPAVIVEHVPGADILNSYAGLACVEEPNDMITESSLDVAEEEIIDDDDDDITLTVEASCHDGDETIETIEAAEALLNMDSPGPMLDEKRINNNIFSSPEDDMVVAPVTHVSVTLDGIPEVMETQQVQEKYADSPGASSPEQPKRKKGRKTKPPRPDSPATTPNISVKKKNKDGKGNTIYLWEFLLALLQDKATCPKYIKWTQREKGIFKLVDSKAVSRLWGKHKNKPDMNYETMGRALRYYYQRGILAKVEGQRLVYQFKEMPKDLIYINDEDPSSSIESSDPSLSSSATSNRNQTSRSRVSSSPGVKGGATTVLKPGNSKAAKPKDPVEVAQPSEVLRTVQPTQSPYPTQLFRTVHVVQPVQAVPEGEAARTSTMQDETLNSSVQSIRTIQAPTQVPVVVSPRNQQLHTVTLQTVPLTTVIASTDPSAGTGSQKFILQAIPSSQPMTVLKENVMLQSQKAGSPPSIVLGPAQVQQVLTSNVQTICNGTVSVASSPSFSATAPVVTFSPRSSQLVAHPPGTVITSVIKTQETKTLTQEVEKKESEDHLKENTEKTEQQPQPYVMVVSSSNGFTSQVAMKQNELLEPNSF
Method in brief: as §1

EHF = target: T5, EHF (Homo sapiens, UniProt Q9NZC4 1-300); details: protein: recombinant; tags: N-terminal GST; dsDNA, one strand shown
T5 sequence: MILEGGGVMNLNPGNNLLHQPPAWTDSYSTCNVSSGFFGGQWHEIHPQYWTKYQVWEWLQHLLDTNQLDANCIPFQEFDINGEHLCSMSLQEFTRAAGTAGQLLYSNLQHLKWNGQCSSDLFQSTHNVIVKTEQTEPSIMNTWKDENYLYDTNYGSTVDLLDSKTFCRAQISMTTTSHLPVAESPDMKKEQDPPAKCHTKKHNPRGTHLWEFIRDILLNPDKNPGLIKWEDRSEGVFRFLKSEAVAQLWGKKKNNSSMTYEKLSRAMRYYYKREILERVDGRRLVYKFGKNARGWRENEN
Method in brief: as §1

SPI1 = SPI1 (Homo sapiens, UniProt P17947 1-270); details: protein: recombinant; tags: N-terminal GST; dsDNA, one strand shown
Method in brief: as §1

SPIB = SPIB (Homo sapiens, UniProt Q01892 1-262); details: protein: recombinant; tags: N-terminal GST; dsDNA, one strand shown
Chain of SPIB (Q01892 whole entry): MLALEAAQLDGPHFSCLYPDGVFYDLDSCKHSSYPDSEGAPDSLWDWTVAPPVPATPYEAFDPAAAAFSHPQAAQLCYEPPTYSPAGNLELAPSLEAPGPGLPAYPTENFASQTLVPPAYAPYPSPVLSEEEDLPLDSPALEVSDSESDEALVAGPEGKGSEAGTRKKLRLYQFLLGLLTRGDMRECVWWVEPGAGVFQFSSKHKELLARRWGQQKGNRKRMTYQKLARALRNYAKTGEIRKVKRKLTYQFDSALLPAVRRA
Method in brief: as §1

ELK3 = target: T6, ELK3 (Homo sapiens, UniProt P41970 1-407); details: protein: recombinant; tags: N-terminal GST; dsDNA, one strand shown
T6 sequence: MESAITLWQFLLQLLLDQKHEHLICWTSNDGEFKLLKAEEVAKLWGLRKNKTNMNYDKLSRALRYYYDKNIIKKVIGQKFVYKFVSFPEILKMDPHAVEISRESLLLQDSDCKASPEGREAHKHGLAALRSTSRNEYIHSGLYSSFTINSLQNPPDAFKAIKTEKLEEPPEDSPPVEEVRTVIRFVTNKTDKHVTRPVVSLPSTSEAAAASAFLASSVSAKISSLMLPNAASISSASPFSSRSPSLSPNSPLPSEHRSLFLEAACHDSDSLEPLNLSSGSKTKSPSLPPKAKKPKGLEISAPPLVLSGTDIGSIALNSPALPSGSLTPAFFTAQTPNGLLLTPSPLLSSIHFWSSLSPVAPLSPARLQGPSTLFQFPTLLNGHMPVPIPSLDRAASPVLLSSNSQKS
Method in brief: as §1

FEV = target: T7, FEV (Homo sapiens, UniProt Q99581 1-238); details: protein: recombinant; tags: N-terminal GST; dsDNA, one strand shown
T7 sequence: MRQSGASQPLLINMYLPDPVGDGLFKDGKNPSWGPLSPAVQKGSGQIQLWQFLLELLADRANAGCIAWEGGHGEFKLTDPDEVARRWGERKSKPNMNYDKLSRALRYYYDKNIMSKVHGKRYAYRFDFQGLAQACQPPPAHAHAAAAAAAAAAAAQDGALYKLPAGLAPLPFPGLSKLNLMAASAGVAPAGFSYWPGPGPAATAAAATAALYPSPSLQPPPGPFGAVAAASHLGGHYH
Method in brief: as §1

ETV5 = ETV5 (Homo sapiens, UniProt P41161 1-510); details: protein: recombinant; tags: N-terminal GST; dsDNA, one strand shown
Chain of ETV5 (P41161 whole entry): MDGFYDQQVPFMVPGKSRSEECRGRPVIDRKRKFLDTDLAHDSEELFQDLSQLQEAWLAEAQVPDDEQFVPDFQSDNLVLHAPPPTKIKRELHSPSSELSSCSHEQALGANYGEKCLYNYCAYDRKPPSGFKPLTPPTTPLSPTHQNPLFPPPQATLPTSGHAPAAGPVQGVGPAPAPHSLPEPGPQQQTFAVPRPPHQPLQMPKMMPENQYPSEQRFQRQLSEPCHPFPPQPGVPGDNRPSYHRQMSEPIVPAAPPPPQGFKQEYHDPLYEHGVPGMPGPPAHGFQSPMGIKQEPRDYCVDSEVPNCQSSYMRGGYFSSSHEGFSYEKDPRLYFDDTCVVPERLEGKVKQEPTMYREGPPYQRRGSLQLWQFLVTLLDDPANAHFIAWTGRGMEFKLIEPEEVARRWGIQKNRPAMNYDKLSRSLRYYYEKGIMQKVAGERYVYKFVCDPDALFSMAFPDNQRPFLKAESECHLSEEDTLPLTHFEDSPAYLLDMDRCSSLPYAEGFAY
Method in brief: as §1

HSF1 = HSF1 (Homo sapiens, UniProt Q00613 1-529); details: protein: recombinant; tags: N-terminal GST; chain copies: 3; dsDNA, one strand shown
Chain of HSF1 (Q00613 whole entry): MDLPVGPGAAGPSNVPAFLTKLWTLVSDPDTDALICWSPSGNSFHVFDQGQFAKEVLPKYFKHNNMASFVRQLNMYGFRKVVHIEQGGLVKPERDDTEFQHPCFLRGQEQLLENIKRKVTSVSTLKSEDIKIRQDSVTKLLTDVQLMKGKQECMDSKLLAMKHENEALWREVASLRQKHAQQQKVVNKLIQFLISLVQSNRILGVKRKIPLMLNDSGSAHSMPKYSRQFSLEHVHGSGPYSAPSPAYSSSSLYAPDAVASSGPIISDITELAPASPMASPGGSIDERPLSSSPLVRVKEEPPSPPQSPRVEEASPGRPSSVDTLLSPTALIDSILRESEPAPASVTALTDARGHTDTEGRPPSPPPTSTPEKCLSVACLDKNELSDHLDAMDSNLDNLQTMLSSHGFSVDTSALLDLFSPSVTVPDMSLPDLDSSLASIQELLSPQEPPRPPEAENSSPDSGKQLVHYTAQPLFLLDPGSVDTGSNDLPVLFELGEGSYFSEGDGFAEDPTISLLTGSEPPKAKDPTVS
Method in brief: as §1

SPIC = target: T8, SPIC (Homo sapiens, UniProt Q8N5J4 1-248); details: protein: recombinant; tags: N-terminal GST; dsDNA, one strand shown
T8 sequence: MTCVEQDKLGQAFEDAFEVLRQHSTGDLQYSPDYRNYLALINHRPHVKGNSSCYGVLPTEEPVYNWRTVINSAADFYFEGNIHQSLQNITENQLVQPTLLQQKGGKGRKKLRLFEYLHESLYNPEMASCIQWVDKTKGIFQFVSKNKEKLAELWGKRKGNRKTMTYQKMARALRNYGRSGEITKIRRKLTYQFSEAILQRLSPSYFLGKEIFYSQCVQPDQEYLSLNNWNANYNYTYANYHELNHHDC
Method in brief: as §1

ELF4 = ELF4 (Homo sapiens, UniProt Q99607 1-663); details: protein: recombinant; tags: N-terminal GST; dsDNA, one strand shown
Chain of ELF4 (Q99607 whole entry): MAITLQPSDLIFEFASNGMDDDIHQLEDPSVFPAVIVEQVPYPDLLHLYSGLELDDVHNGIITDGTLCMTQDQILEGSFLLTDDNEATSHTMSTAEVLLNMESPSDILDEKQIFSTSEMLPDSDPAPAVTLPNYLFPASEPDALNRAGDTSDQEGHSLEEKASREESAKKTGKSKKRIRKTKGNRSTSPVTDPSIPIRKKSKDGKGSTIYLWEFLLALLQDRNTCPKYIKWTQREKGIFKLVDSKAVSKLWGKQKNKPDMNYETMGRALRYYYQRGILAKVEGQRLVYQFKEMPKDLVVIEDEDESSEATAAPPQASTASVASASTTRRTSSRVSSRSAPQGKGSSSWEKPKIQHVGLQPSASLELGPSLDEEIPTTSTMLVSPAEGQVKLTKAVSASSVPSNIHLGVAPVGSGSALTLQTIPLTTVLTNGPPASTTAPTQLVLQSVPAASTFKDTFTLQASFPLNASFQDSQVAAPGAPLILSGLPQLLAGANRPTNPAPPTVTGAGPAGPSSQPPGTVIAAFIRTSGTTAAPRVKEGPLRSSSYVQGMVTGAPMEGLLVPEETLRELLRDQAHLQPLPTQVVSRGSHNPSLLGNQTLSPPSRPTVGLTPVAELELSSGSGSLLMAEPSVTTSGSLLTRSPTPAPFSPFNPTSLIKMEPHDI
Method in brief: as §1

ELK4 = target: T9, ELK4 (Homo sapiens, UniProt P28324-2 1-405); details: protein: recombinant; tags: N-terminal GST; dsDNA, one strand shown
T9 sequence: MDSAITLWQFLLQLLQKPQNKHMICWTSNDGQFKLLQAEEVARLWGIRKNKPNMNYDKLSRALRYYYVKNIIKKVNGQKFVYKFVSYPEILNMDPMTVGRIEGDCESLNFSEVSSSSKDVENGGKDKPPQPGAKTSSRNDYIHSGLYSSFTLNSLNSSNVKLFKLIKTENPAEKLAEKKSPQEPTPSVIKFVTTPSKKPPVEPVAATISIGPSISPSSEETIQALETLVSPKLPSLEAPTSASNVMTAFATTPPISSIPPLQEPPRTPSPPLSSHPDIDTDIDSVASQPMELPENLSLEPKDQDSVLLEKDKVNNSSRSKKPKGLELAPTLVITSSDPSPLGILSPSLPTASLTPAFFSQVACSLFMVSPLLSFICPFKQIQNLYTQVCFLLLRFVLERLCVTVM
Method in brief: as §1

ETV2 = target: T10, ETV2 (Homo sapiens, UniProt O00321 1-342); details: protein: recombinant; tags: N-terminal GST; dsDNA, one strand shown
T10 sequence: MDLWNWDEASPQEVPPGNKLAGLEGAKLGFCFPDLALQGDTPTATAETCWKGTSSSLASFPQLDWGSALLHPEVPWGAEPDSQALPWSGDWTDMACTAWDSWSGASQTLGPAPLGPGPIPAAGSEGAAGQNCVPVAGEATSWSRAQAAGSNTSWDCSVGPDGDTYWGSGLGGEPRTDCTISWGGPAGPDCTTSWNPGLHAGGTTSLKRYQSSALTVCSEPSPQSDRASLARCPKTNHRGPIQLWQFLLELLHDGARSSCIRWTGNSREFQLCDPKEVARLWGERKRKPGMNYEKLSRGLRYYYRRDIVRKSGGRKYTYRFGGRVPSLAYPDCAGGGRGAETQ
Method in brief: as §1

ELF3 = target: T11, ELF3 (Homo sapiens, UniProt P78545 1-371); details: protein: recombinant; tags: N-terminal GST; dsDNA, one strand shown
T11 sequence: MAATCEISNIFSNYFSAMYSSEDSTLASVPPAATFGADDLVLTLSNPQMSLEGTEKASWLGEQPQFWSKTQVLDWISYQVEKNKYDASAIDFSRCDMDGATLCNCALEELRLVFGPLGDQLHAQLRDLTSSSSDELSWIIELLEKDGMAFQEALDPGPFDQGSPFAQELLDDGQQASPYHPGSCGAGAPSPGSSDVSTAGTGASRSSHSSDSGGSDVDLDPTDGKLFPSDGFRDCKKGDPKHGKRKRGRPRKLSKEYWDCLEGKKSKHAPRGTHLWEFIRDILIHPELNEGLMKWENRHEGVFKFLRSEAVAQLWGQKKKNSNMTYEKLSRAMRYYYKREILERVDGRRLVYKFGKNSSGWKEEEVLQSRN
Method in brief: as §1

ETV1 = ETV1 (Homo sapiens, UniProt P50549 1-477); details: protein: recombinant; tags: N-terminal GST; dsDNA, one strand shown
Chain of ETV1 (P50549 whole entry): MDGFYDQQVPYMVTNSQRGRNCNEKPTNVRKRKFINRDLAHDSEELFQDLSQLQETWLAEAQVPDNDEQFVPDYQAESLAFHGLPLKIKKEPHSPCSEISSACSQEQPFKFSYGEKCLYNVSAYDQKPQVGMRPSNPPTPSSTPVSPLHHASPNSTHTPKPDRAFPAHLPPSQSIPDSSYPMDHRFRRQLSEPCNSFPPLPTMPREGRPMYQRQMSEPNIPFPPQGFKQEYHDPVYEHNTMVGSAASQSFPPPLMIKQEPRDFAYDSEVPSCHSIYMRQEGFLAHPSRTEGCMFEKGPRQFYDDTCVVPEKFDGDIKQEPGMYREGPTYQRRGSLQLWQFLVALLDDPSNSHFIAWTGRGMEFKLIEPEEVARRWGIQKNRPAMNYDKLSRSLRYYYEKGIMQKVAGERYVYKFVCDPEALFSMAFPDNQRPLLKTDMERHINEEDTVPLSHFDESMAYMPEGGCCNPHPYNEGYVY
Method in brief: as §1

Q: How did the binding signal (FLI1) turn out when TGTACC was run?
A: 1.42 fold enrichment (6-mer frequency, TF over GST control)

Q: What about the binding signal (ELK1) of the same sequence?
A: 1.36 fold enrichment (6-mer frequency, TF over GST control)

Q: And the binding signal (GABPA)?
A: 1.29 fold enrichment (6-mer frequency, TF over GST control)

Q: And the binding signal (ERG)?
A: 1.26 fold enrichment (6-mer frequency, TF over GST control)

Q: What about the binding signal (ELF1) of the same sequence?
A: 1.34 fold enrichment (6-mer frequency, TF over GST control)

Q: What about the binding signal (EHF) of the same sequence?
A: 1.35 fold enrichment (6-mer frequency, TF over GST control)

Q: And the binding signal (SPI1)?
A: 1.33 fold enrichment (6-mer frequency, TF over GST control)

Q: What about the binding signal (SPIB) of the same sequence?
A: 1.22 fold enrichment (6-mer frequency, TF over GST control)

Q: What about the binding signal (ELK3) of the same sequence?
A: 1.28 fold enrichment (6-mer frequency, TF over GST control)

Q: What about the binding signal (FEV) of the same sequence?
A: 1.38 fold enrichment (6-mer frequency, TF over GST control)

Q: What about the binding signal (ETV5) of the same sequence?
A: 1.4 fold enrichment (6-mer frequency, TF over GST control)

Q: What about the binding signal (HSF1) of the same sequence?
A: 1.03 fold enrichment (6-mer frequency, TF over GST control)

Q: What about the binding signal (SPIC) of the same sequence?
A: 1.39 fold enrichment (6-mer frequency, TF over GST control)

Q: And the binding signal (ELF4)?
A: 1.26 fold enrichment (6-mer frequency, TF over GST control)

Q: And the binding signal (ELK4)?
A: 1.39 fold enrichment (6-mer frequency, TF over GST control)

Q: And the binding signal (ETV2)?
A: 1.35 fold enrichment (6-mer frequency, TF over GST control)

Q: And the binding signal (ELF3)?
A: 1.38 fold enrichment (6-mer frequency, TF over GST control)

Q: What about the binding signal (ETV1) of the same sequence?
A: 1.37 fold enrichment (6-mer frequency, TF over GST control)
